The source of these data is PubChem BioAssay (Tox21).

Records with an inconclusive call do not appear. A call without a number means that no potency is given here. Active and inactive are the calls of the source. Calls come from the whole dose curve.
Note: nearly all actives have a fitted effect of over 45% in size.

A short description of one assay: p53 small molecule agonists, cell-based qHTS assay with human liver microsomes: qHTS cell viability counter screen (AID 1963579). Note: potency is the fitted concentration of half-maximal effect. The following applies: p53RE-bla HCT-116 viability, ATP luminescence, 16 h, HLM; series mostly up to 66 µM. The procedure, abridged: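 Seed p53RE-bla cells at 4,000 per well; incubate 5 h at 37 C; add compound, human liver microsomes and NADPH; incubate 16 h at 37 C; add CellTiter-Glo; after 30 min at room temperature, read luminescence.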
A general note: qHTS replaces the single test concentration by a dilution series.
For the compound `CC(=O)c1ccc(Cl)c(Cl)c1Cl`, the Potency entry was “inactive”.

Consider `O=C(O)CCC(=O)c1ccc(-c2ccccc2)cc1`, for which the Potency result was “inactive”.

With `CCCCCCCCOC(C)=O`, the Potency entry is “inactive”.

Take `O=C(Nc1ccc2c(O)c(N=Nc3ccc(N=Nc4ccc(S(=O)(=O)O)cc4)cc3)c(S(=O)(=O)O)cc2c1)c1ccccc1`: the Potency entry is “inactive”.

With `CC(C)(C)C(=O)/C=C/c1ccc(Cl)cc1`, the Potency result was “inactive”.

`OCC(O)[C@@H](O)[C@H](O)[C@H](O)CO[C@H]1O[C@H](CO)[C@@H](O)[C@H](O)[C@H]1O` (stereo partly specified): the Potency entry was “inactive”.

`C[C@@H](CN1CC(=O)NC(=O)C1)N1CC(=O)NC(=O)C1`: the Potency entry was “inactive”.

In the case of `Cc1ccsc1C(=CCCN1CCC[C@@H](C(=O)O)C1)c1sccc1C`, the Potency entry is “inactive”.

Turning to `CCCCCCCCCCC(=O)O`, the Potency result is “inactive”.

For `CCCc1nc2c(C)cc(-c3nc4ccccc4n3C)cc2n1Cc1ccc(-c2ccccc2C(=O)O)cc1`, the Potency result was “inactive”.

Turning to `CCOCCOCCOC(C)=O`, the Potency result is “inactive”.

`CO[Si](C)(OC)c1ccccc1`: the Potency result is “inactive”.

Take `Cc1ccc(N(CC2=NCCN2)c2cccc(O)c2)cc1`: the Potency result is “inactive”.

Regarding `COC(=O)c1ccccc1Cl`, the Potency result was “inactive”.

As to `CNS(=O)(=O)Cc1ccc2[nH]cc(CCN(C)C)c2c1`, the Potency result is “inactive”.

As to `CCCCCCCCCC#N`, the Potency is 11.4 µM (active).

In the case of `CCOC(=O)CCCCCCCCC(=O)OCC`, the Potency result was “inactive”.

`COc1cccc(O)c1`: the Potency result is “inactive”.

Take `CC[C@H]1OC(=O)[C@H](C)[C@@H](O[C@H]2C[C@@](C)(OC)[C@@H](O)[C@H](C)O2)[C@H](C)[C@@H](O[C@@H]2O[C@H](C)C[C@H](N(C)C)[C@H]2O)[C@](C)(OC)C[C@@H](C)C(=O)[C@H](C)[C@@H](O)[C@]1(C)O`: the Potency result is “inactive”.

For the compound `[O-][n+]1cccc(CO)c1`, the Potency result is “inactive”.

Consider `CC1OCCC1=O` (stereo unspecified), for which the Potency entry is “inactive”.

For `CC(C)=CCC/C(C)=C/CC/C(C)=C/CO`, the Potency entry is “inactive”.

Turning to `O=[N+]([O-])c1cc(Cl)c(Cl)c(Cl)c1Cl`, the Potency result is “inactive”.

`COCCOCC(OC)OC`: the Potency result was “inactive”.

As for `ClC(Cl)(Br)Br`, the Potency entry is “inactive”.

With `N[C@H]1CN(c2c(F)cc3c(=O)c(C(=O)O)cn(C4C[C@H]4F)c3c2Cl)CC12CC2` (stereo partly specified), the Potency result was “inactive”.

Turning to `CCC(=O)c1cccc(Cl)c1`, the Potency result was “inactive”.

With `CC(C)(C)NC[C@H](O)COc1cccc2c1CCCC2=O`, the Potency entry was “inactive”.

`COc1cc2nc(Cl)nc(N)c2cc1OC`: the Potency result was “inactive”.

As to `O=C1CCCc2c(O)cccc21`, the Potency entry is “inactive”.

Regarding `C=CC(=O)O`, the Potency result was “inactive”.

Take `Cc1c(C)c2c(c(C)c1O)CC[C@@](C)(CCC[C@H](C)CCC[C@H](C)CCCC(C)C)O2`: the Potency result is “inactive”.

With `C[C@H](CCC(=O)O)[C@H]1CC[C@H]2[C@@H]3[C@H](O)C[C@@H]4C[C@H](O)CC[C@]4(C)[C@H]3C[C@H](O)[C@]12C`, the Potency result was “inactive”.

Take `Cc1ccco1`: the Potency result was “inactive”.

As for `CN(C)c1ccc(C(c2ccccc2)c2ccc(N(C)C)cc2)cc1`, the Potency result is “inactive”.

`CCCCOC(=O)C(C)Oc1ccc(Oc2ccc(C(F)(F)F)cn2)cc1` (stereo unspecified): the Potency result was “inactive”.

A short description of a further assay: p53 small molecule agonists, cell-based qHTS assay with rat liver microsomes: qHTS cell viability counter screen (AID 1963580). The note with it: p53RE-bla HCT-116 + rat microsomes, ATP viability, 16 h; series mostly up to 66 µM. The method, boiled down:
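Rat liver microsome (0.5 mg/mL final) and NADPH (0.5 mg/mL final) co-incubation with compounds for 16 h at 37 C on HCT-116 p53RE-bla cells; cytotoxicity taken from intracellular ATP luminescence.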
Take `CC(=O)c1ccc(Cl)c(Cl)c1Cl`: the Potency result was “inactive”.

On to `O=C(O)CCC(=O)c1ccc(-c2ccccc2)cc1`, for which the Potency result was “inactive”.

In the case of `O=C(Nc1ccc2c(O)c(N=Nc3ccc(N=Nc4ccc(S(=O)(=O)O)cc4)cc3)c(S(=O)(=O)O)cc2c1)c1ccccc1`, the Potency result was “inactive”.

Regarding `CC(C)(C)C(=O)/C=C/c1ccc(Cl)cc1`, the Potency entry is “inactive”.

In the case of `OCC(O)[C@@H](O)[C@H](O)[C@H](O)CO[C@H]1O[C@H](CO)[C@@H](O)[C@H](O)[C@H]1O` (stereo partly specified), the Potency result was “inactive”.

As for `Cc1ccsc1C(=CCCN1CCC[C@@H](C(=O)O)C1)c1sccc1C`, the Potency entry was “inactive”.

In the case of `CCCCCCCCCCC(=O)O`, the Potency entry was “inactive”.

`CCOc1nc2cccc(C(=O)O)c2n1Cc1ccc(-c2ccccc2-c2nn[nH]n2)cc1`: the Potency entry is “inactive”.

Regarding `CCCc1nc2c(C)cc(-c3nc4ccccc4n3C)cc2n1Cc1ccc(-c2ccccc2C(=O)O)cc1`, the Potency result was “inactive”.

Take `CCOCCOCCOC(C)=O`: the Potency entry was “inactive”.

In the case of `CO[Si](C)(OC)c1ccccc1`, the Potency result was “inactive”.

Consider `Cc1ccc(N(CC2=NCCN2)c2cccc(O)c2)cc1`, for which the Potency result was “inactive”.

In the case of `COC(=O)c1ccccc1Cl`, the Potency result was “inactive”.

`CNS(=O)(=O)Cc1ccc2[nH]cc(CCN(C)C)c2c1`: the Potency entry was “inactive”.

Turning to `CCOC(=O)CCCCCCCCC(=O)OCC`, the Potency result was “inactive”.

As to `COc1cccc(O)c1`, the Potency result is “inactive”.

Turning to `[O-][n+]1cccc(CO)c1`, the Potency result was “inactive”.

Consider `CC1OCCC1=O` (stereo unspecified), for which the Potency entry is “inactive”.

As to `CC(C)=CCC/C(C)=C/CC/C(C)=C/CO`, the Potency result is “inactive”.

For `O=[N+]([O-])c1cc(Cl)c(Cl)c(Cl)c1Cl`, the Potency entry was “inactive”.

For `COCCOCC(OC)OC`, the Potency entry is “inactive”.

For `ClC(Cl)(Br)Br`, the Potency entry is “inactive”.

As to `N[C@H]1CN(c2c(F)cc3c(=O)c(C(=O)O)cn(C4C[C@H]4F)c3c2Cl)CC12CC2` (stereo partly specified), the Potency entry was “inactive”.

As for `CCC(=O)c1cccc(Cl)c1`, the Potency result was “inactive”.

In the case of `CC(C)(C)NC[C@H](O)COc1cccc2c1CCCC2=O`, the Potency result was “inactive”.

Turning to `CN(C)CCOC1=Cc2ccccc2Sc2ccc(Cl)cc21`, the Potency result was “inactive”.

As for `COc1cc2nc(Cl)nc(N)c2cc1OC`, the Potency entry is “inactive”.

With `O=C1CCCc2c(O)cccc21`, the Potency result was “inactive”.

As to `C=CC(=O)O`, the Potency result is “inactive”.

Turning to `Cc1c(C)c2c(c(C)c1O)CC[C@@](C)(CCC[C@H](C)CCC[C@H](C)CCCC(C)C)O2`, the Potency result is “inactive”.

Consider `OC[C@@H](O)C(O)[C@@H](O)CO` (stereo partly specified), for which the Potency result is “inactive”.

On to `C[C@H](CCC(=O)O)[C@H]1CC[C@H]2[C@@H]3[C@H](O)C[C@@H]4C[C@H](O)CC[C@]4(C)[C@H]3C[C@H](O)[C@]12C`, for which the Potency entry was “inactive”.

Take `Cc1ccco1`: the Potency result is “inactive”.

For `CN(C)c1ccc(C(c2ccccc2)c2ccc(N(C)C)cc2)cc1`, the Potency entry is “inactive”.

`CCCCOC(=O)C(C)Oc1ccc(Oc2ccc(C(F)(F)F)cn2)cc1` (stereo unspecified): the Potency entry is “inactive”.
